# Inconclusive results are not listed. Where a call stands in place of a potency, no number is given. Active and inactive are the calls of the source. Calls come from the whole dose curve; as a rule, active = well fitted inhibition curve with a large enough effect; inconclusive = small, poorly fitted or top-dose-only effect; inactive = flat fitted curve, though single readings scatter. Where a SMILES comes first, the peptide text is derived from it. Bridges are numbered along the chain shown (N, C = ends).
# Target: Luciferin 4-monooxygenase (Photinus pyralis) (UniProt P08659)
# Assay: Biochemical firefly luciferase enzyme assay for NPC (AID 624030); note: nearly all actives have a fitted effect of over 70% in size
# Conditions: purified P. pyralis luciferase, luminescence, 5 min; series mostly up to 58.6 µM
# Method in brief: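 Purified P. pyralis luciferase at 10 nM in 50 mM Tris Acetate (final), luminescence read within 5 minutes of enzyme addition to compounds. Activity normalised to PTC124 versus DMSO; concentration-response curves classed by r2, magnitude and activity.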
# Potency is the fitted concentration of half-maximal effect.
# Chain of Luciferin 4-monooxygenase (Photinus pyralis) (P08659 whole entry, looked up): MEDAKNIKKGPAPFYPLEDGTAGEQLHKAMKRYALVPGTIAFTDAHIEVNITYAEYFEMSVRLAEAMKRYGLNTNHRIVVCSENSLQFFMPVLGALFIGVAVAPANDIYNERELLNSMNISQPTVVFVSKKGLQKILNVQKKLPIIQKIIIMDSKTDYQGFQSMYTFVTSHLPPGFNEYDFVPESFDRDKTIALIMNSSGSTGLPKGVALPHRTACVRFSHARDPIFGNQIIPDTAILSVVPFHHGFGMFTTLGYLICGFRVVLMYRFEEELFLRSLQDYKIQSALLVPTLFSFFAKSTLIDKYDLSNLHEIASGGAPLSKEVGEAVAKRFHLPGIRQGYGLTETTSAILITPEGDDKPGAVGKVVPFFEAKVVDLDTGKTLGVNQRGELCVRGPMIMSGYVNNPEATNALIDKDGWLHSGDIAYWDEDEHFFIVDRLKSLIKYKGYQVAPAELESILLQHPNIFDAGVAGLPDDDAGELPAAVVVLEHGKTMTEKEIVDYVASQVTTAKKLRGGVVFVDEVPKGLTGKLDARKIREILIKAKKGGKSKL
row,Compound,Potency
1,CCOC(=O)Cc1cccc(-c2cc(CCCCCCc3ccc(O[C@H]4O[C@H](COC(C)=O)[C@@H](OC(C)=O)[C@H](OC(C)=O)[C@@H]4OC(C)=O)c(-c4cccc(CC(=O)OCC)c4)c3)ccc2O[C@H]2O[C@H](COC(C)=O)[C@@H](OC(C)=O)[C@H](OC(C)=O)[C@@H]2OC(C)=O)c1,inactive
2,OCC(O)COc1ccc(Cl)cc1 (stereo not given),inactive
3,CC(=O)OC[C@H]1O[C@@H](O[C@H]2[C@H](O)[C@@H](OC(=O)c3ccccc3C(=O)O)[C@H](O)O[C@@H]2COC(C)=O)[C@H](O)[C@@H](OC(=O)c2ccccc2C(=O)O)[C@@H]1O,inactive
4,O=C(O)c1cc2ccccc2c(Cc2c(O)c(C(=O)O)cc3ccccc23)c1O,14.4 µM (active)
5,NNc1nnc(Cc2ccncc2)c2ccccc12,5.1 µM (active)
6,NCCCNCCCCNC(=O)C(O)NC(=O)CCCCCCN=C(N)N (stereo not given),inactive
7,O=C1C(c2[nH]c3ccc(S(=O)(=O)O)cc3c2O)=Nc2ccc(S(=O)(=O)O)cc21,inactive
8,O=C(Cn1cnnn1)N[C@@H]1C(=O)N2C(C(=O)O)=C(CSc3nncs3)CS[C@H]12,inactive
9,Cc1ccc(C2(O)CCN(CCCC(=O)c3ccc(F)cc3)CC2)cc1,inactive
10,CCOC(=O)COc1ccc2c(C)c(CCN(CC)CC)c(=O)oc2c1,inactive
11,CN1CC(O)c2cc(N=NC(N)=O)c(O)cc21 (stereo not given),inactive
12,NC(=O)C[C@@H](N)C(=O)O,inactive
13,O=P(O)(O)C(O)(Cc1cnc2ccccn12)P(=O)(O)O,inactive
14,NCCCC[C@H](NC(=O)[C@@H]1CCCN1C(=O)[C@@H]1CSSC[C@H](NC(=O)CNC(=O)CNC(=O)CN)C(=O)N[C@@H](Cc2ccc(O)cc2)C(=O)N[C@@H](Cc2ccccc2)C(=O)N[C@@H](CCC(N)=O)C(=O)N[C@@H](CC(N)=O)C(=O)N1)C(=O)NCC(N)=O (H-GGGCYFQNCPKG-NH2; disulfide 4-9),inactive
15,CC1=C(C(=O)OCCN(Cc2ccccc2)c2ccccc2)C(c2cccc([N+](=O)[O-])c2)C(P2(=O)OCC(C)(C)CO2)=C(C)N1 (stereo not given),inactive
16,CCCCCC(O)/C=C/C=O (stereo not given),inactive
17,CN1CCN(CCCN2c3ccccc3Sc3ccccc32)CC1,inactive
18,O=[N+]([O-])c1ccc(Oc2ccc(N=C=S)cc2)cc1,inactive
19,OC(CN1CCCCC1)c1cc(-c2ccccc2)on1 (stereo not given),inactive
20,O=P(O)(O)OC(Cn1cncn1)(Cn1cncn1)c1ccc(F)cc1F,inactive
21,Cn1nnnc1SCC1=C(C(=O)O)N2C(=O)[C@@H](NC(=O)[C@H](OC=O)c3ccccc3)[C@H]2SC1,inactive
22,Cc1cc(Nc2ccccc2C(=O)O)ccc1Cl,16.1 µM (active)
23,CCCCC(=O)O,inactive
24,C[N+](C)(CCCCCC[N+](C)(C)C1c2ccccc2-c2ccccc21)C1c2ccccc2-c2ccccc21,inactive
25,CNC[C@@H]1CC[C@@H](N)[C@@H](O[C@H]2[C@H](O)[C@@H](O[C@H]3OC[C@](C)(O)[C@H](NC)[C@H]3O)[C@H](N)C[C@@H]2N)O1,inactive
26,N[C@@H](C(=O)N[C@H]1C(=O)N2C(C(=O)O)=C(Cl)CC[C@H]12)c1ccccc1,inactive
27,CCOC(=O)[C@H](CCc1ccccc1)N[C@H]1CCCN2CCC[C@@H](C(=O)O)N2C1=O,inactive
28,CCN(CC)c1ccc(N=Nc2ccc(S(=O)(=O)N(C)C)cc2)c(S(=O)(=O)NCC[n+]2ccccc2)c1,inactive
29,Cc1c(O)cc2c(c1C)O[C@](C)(CCC[C@H](C)CCC[C@H](C)CCCC(C)C)CC2,inactive
30,CCOc1ccc(N=C(C)Nc2ccc(OCC)cc2)cc1,inactive
